Where “and” joins values, the source holds several entries; their conditions need not be identical. Equal entries are not always repeated. Records with an inconclusive call do not appear. A number with no mark means an inactive call. Calls of active or inactive are those of the source. Calls follow the shape of the dose curve; as a rule, active = well fitted cell-killing curve with a large enough effect; inconclusive = small, poorly fitted or top-dose-only effect; inactive = flat fitted curve, though single readings scatter.
Potency is read from the fitted curve at half-maximal effect.

The first test can be described thus: Cellular viability qHTS for adrenocortical cancer (ACC) cell line SW-13 (AID 1963989). Also: nearly all actives have a fitted effect of over 65% in size.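 As to activity (max response): cells grown in serum-free medium with ITS supplement; % is scaled to controls: 0 for no effect and ±100 for the full control effect.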 The note with it: SW-13 ACC cells viability, CellTiter-Glo, 48 h; activity (max response): active compounds read low. Put shortly: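 SW-13 cells in ITS-supplemented serum-free DMEM were plated overnight, then exposed for 48 h at 37C to compound titrations (up to 46 uM final). Viability was read by CellTiter-Glo luminescence; four-parameter logistic fits gave IC50 and efficacy.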
Background: In qHTS, concentration-response curves come from the screen itself.
With `Cc1cccc(Nc2ccccc2C(=O)O)c1C`, the activity (max response) is 8.3%.

Consider `Nc1ccc(S(=O)(=O)Nc2ccccc2)cc1`, for which the activity (max response) was 5.64%.

In the case of `CC(=O)N1CCN(c2ccc(NC(=O)Cc3cnc(-c4ccnc(F)c4)c(C)c3)nc2)CC1`, the activity (max response) is 4.66%.

With `Cc1c(CN2CCN(C(=O)[C@H](C)O)CC2)sc2c(N3CCOCC3)nc(-c3cnc(N)nc3)nc12`, the Potency is 0.631 µM (active).

With `CC(=O)[C@@]1(O)CC[C@H]2[C@@H]3CCC4=CC(=O)CC[C@]4(C)[C@H]3CC[C@@]21C`, the activity (max response) is -6.65%.

Consider `NC(N)=NC(=O)Cc1c(Cl)cccc1Cl`, for which the activity (max response) was -7.72%.

Regarding `Cn1ncc(Cl)c1-c1cc(C(=O)N[C@H](CN)Cc2ccc(F)c(F)c2)sc1Cl`, the Potency is 8.91 µM (active).

As to `O=C(O)CCCCN(CCc1ccccc1OCc1ccc(CCc2ccccc2)cc1)Cc1ccc(C(=O)O)cc1`, the activity (max response) is 9.06%.

In the case of `Cc1ccc(-c2ccc(C)cn2)nc1`, the activity (max response) was -26.3%.

For `O=C(NC[C@H](O)CN1CCc2ccccc2C1)c1ccnc(NC2CCC2)c1`, the activity (max response) is -19.6%.

Turning to `C[C@]12CC[C@@H]3c4ccc(O)cc4CC[C@H]3[C@@H]1C[C@@H](O)[C@@H]2O`, the activity (max response) is -7.09%.

With `CS(=O)(=O)c1ccc([C@@H](O)[C@@H](CF)NC(=O)C(Cl)Cl)cc1`, the activity (max response) is -12.7%.

`C#CCN(C)CCCOc1ccc(Cl)cc1Cl`: the activity (max response) is -17.3%.

As to `C[C@H](Nc1nc(N[C@H](C)C(F)(F)F)nc(-c2cccc(Cl)n2)n1)C(F)(F)F`, the activity (max response) is -11.6%.

Take `COc1cc(=C2C=c3ccccc3=N2)[nH]/c1=C/c1[nH]c(C)cc1C`: the Potency is 28.2 µM (active).

`C=C[C@H]1CN2CC[C@H]1C[C@H]2[C@H](O)c1ccnc2ccc(OC)cc12`: the activity (max response) is -6.74%.

`Nc1ncnc2c1c(-c1cccc(OCc3ccccc3)c1)cn2C1CC(CN2CCCC2)C1` (stereo not given): the Potency was 25.1 µM (active).

With `COC(=O)C1=C(C)NC(C)=C(C(=O)OCC(C)=O)C1c1ccccc1[N+](=O)[O-]` (stereo not given), the Potency is 16.4 µM (active).

As for `CC#Cc1cncc(-c2ccc3c(c2)[C@@]2(N=C(C)C(N)=N2)C2(CCC(OC)CC2)C3)c1` (stereo not given in full), the activity (max response) is -4.31%.

As for `CCN(CCCCOC(=O)c1ccc(OC)c(OC)c1)C(C)Cc1ccc(OC)cc1` (stereo not given), the activity (max response) was -18.6%.

On to `Cn1c(=O)c(Oc2ccc(F)cc2F)cc2cnc(NC3CCOCC3)nc21`, for which the activity (max response) was -3.03%.

As to `CCOc1ccccc1O[C@H](c1ccccc1)[C@H]1CNCCO1`, the activity (max response) was -2.45%.

Regarding `N=C(N)N`, the activity (max response) is 4.4%.

`CCCCNc1ccc(C(=O)OCCN(CC)CC)cc1`: the activity (max response) was -7.77%.

With `CC1Oc2cc(cnc2N)-c2c(nn(C)c2C#N)CN(C)C(=O)c2ccc(F)cc21` (stereo not given), the activity (max response) was -20%.

`C[C@H]1C[C@@H]2[C@H]([C@@H](O)C[C@@]3(C)[C@H]2CC[C@]3(O)C(=O)CO)[C@@]2(C)C=CC(=O)C=C12`: the activity (max response) was 8.4% and 9.49%.

On to `CCN(CC)c1ccc(C(=C2C=CC(=[N+](CC)CC)C=C2)c2cc(S(=O)(=O)O)ccc2S(=O)(=O)[O-])cc1`, for which the Potency is 8.2 µM (active).

Regarding `CO[C@]12C[C@@H](COC(=O)c3cncc(Br)c3)CN(C)[C@@H]1Cc1cn(C)c3cccc2c13`, the activity (max response) is 3.85%.

Turning to `CCCCCCCCCCCCOCCO`, the activity (max response) was 0.306%.

Regarding `CCN(CC)CCOc1ccc(C(O)(Cc2ccc(Cl)cc2)c2ccc(C)cc2)cc1` (stereo not given), the Potency is 20.6 µM (active).

Turning to `COc1ccc(-c2cnc3c(-c4cccc5ncccc45)cnn3c2)cc1`, the activity (max response) was 5.61%.

As to `Cc1onc(-c2ccc(F)cc2)c1COc1ccc(C(=O)N2CCS(=O)(=O)CC2)cn1`, the activity (max response) was -15%.

Take `CCCc1c(OCCCCc2nn[nH]n2)ccc(C(C)=O)c1O`: the activity (max response) was -4.43%.

Take `CN(C)c1ccc(C(=C2C=CC(=[N+](C)C)C=C2)c2ccccc2)cc1`: the Potency was 0.82 µM (active).

Turning to `Cn1c(-c2ccccc2C(F)(F)F)nnc1C12CCC(c3noc(C4CC(F)(F)C4)n3)(CC1)CC2`, the activity (max response) was -6.22%.

Turning to `O=C1c2cccc3c2[C@H](CCC3)CN1[C@@H]1CN2CCC1CC2`, the activity (max response) was -4.45%.

`Nc1nc(OCc2cc(Br)cs2)c2[nH]cnc2n1`: the activity (max response) is -10.5%.

As for `Cc1c(I)c(=O)n(-c2ccccc2)n1C`, the activity (max response) is 0.251%.

Take `CCCCCCn1c(=O)c2c(ncn2C)n(C)c1=O`: the activity (max response) was 14%.

Regarding `O=C(Nc1ccc2c(c1)CCN(Cc1ncn[nH]1)C2)c1ccccc1-c1ccc(C(F)(F)F)cc1`, the activity (max response) is -15.2%.

Another test can be described thus: Cellular viability qHTS for adrenocortical cancer (ACC) cell line NCI-H295R (AID 1963990). Also: nearly all actives have a fitted effect of over 60% in size. The settings on record: CellTiter-Glo ATP luminescence, 48 h; series mostly up to 46.1 µM. Put shortly: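 Luminescent ATP read-out (CellTiter-Glo, 20 min RT) after 48 h drug exposure of NCI-H295R cells; a titration up to 46 uM final. Data normalized to doxorubicin (100% inhibition) and DMSO (0%); 4-parameter fit gives IC50, max response.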
As for `Cc1cccc(Nc2ccccc2C(=O)O)c1C`, the Potency entry was “inactive”.

Regarding `Nc1ccc(S(=O)(=O)Nc2ccccc2)cc1`, the Potency entry is “inactive”.

Turning to `CC(=O)N1CCN(c2ccc(NC(=O)Cc3cnc(-c4ccnc(F)c4)c(C)c3)nc2)CC1`, the Potency result is “inactive”.

As for `Cc1c(CN2CCN(C(=O)[C@H](C)O)CC2)sc2c(N3CCOCC3)nc(-c3cnc(N)nc3)nc12`, the Potency was 0.398 µM (active).

Turning to `CC(=O)[C@@]1(O)CC[C@H]2[C@@H]3CCC4=CC(=O)CC[C@]4(C)[C@H]3CC[C@@]21C`, the Potency result was “inactive”.

With `NC(N)=NC(=O)Cc1c(Cl)cccc1Cl`, the Potency entry is “inactive”.

Turning to `Cn1ncc(Cl)c1-c1cc(C(=O)N[C@H](CN)Cc2ccc(F)c(F)c2)sc1Cl`, the Potency is 3.16 µM (active).

`O=C(O)CCCCN(CCc1ccccc1OCc1ccc(CCc2ccccc2)cc1)Cc1ccc(C(=O)O)cc1`: the Potency result was “inactive”.

In the case of `Cc1ccc(-c2ccc(C)cn2)nc1`, the Potency result is “inactive”.

In the case of `O=C(NC[C@H](O)CN1CCc2ccccc2C1)c1ccnc(NC2CCC2)c1`, the Potency result was “inactive”.

Take `C[C@]12CC[C@@H]3c4ccc(O)cc4CC[C@H]3[C@@H]1C[C@@H](O)[C@@H]2O`: the Potency entry was “inactive”.

As for `CS(=O)(=O)c1ccc([C@@H](O)[C@@H](CF)NC(=O)C(Cl)Cl)cc1`, the Potency entry is “inactive”.

Regarding `C#CCN(C)CCCOc1ccc(Cl)cc1Cl`, the Potency is 18.4 µM (active).

Consider `C[C@H](Nc1nc(N[C@H](C)C(F)(F)F)nc(-c2cccc(Cl)n2)n1)C(F)(F)F`, for which the Potency result was “inactive”.

As for `COc1cc(=C2C=c3ccccc3=N2)[nH]/c1=C/c1[nH]c(C)cc1C`, the Potency was 7.94 µM (active).

Consider `C=C[C@H]1CN2CC[C@H]1C[C@H]2[C@H](O)c1ccnc2ccc(OC)cc12`, for which the Potency entry is “inactive”.

With `Nc1ncnc2c1c(-c1cccc(OCc3ccccc3)c1)cn2C1CC(CN2CCCC2)C1` (stereo not given), the Potency is 2.24 µM (active).

Take `COC(=O)C1=C(C)NC(C)=C(C(=O)OCC(C)=O)C1c1ccccc1[N+](=O)[O-]` (stereo not given): the Potency was 6.51 µM (active).

Consider `CC#Cc1cncc(-c2ccc3c(c2)[C@@]2(N=C(C)C(N)=N2)C2(CCC(OC)CC2)C3)c1` (stereo not given in full), for which the Potency entry was “inactive”.

As to `CCN(CCCCOC(=O)c1ccc(OC)c(OC)c1)C(C)Cc1ccc(OC)cc1` (stereo not given), the Potency entry was “inactive”.

For `Cn1c(=O)c(Oc2ccc(F)cc2F)cc2cnc(NC3CCOCC3)nc21`, the Potency entry is “inactive”.

`CCOc1ccccc1O[C@H](c1ccccc1)[C@H]1CNCCO1`: the Potency entry is “inactive”.

As for `N=C(N)N`, the Potency result was “inactive”.

In the case of `CCCCNc1ccc(C(=O)OCCN(CC)CC)cc1`, the Potency entry is “inactive”.

For the compound `CC1Oc2cc(cnc2N)-c2c(nn(C)c2C#N)CN(C)C(=O)c2ccc(F)cc21` (stereo not given), the Potency is 20 µM (active).

`C[C@H]1C[C@@H]2[C@H]([C@@H](O)C[C@@]3(C)[C@H]2CC[C@]3(O)C(=O)CO)[C@@]2(C)C=CC(=O)C=C12`: the Potency entry is “inactive”.

For `CCN(CC)c1ccc(C(=C2C=CC(=[N+](CC)CC)C=C2)c2cc(S(=O)(=O)O)ccc2S(=O)(=O)[O-])cc1`, the Potency is 7.31 µM (active).

For the compound `CO[C@]12C[C@@H](COC(=O)c3cncc(Br)c3)CN(C)[C@@H]1Cc1cn(C)c3cccc2c13`, the Potency result was “inactive”.

With `CCCCCCCCCCCCOCCO`, the Potency entry is “inactive”.

In the case of `CCN(CC)CCOc1ccc(C(O)(Cc2ccc(Cl)cc2)c2ccc(C)cc2)cc1` (stereo not given), the Potency was 16.4 µM (active).

As for `COc1ccc(-c2cnc3c(-c4cccc5ncccc45)cnn3c2)cc1`, the Potency entry was “inactive”.

For the compound `Cc1onc(-c2ccc(F)cc2)c1COc1ccc(C(=O)N2CCS(=O)(=O)CC2)cn1`, the Potency entry is “inactive”.

`CCCc1c(OCCCCc2nn[nH]n2)ccc(C(C)=O)c1O`: the Potency entry is “inactive”.

Take `CN(C)c1ccc(C(=C2C=CC(=[N+](C)C)C=C2)c2ccccc2)cc1`: the Potency was 0.92 µM (active).

As to `Cn1c(-c2ccccc2C(F)(F)F)nnc1C12CCC(c3noc(C4CC(F)(F)C4)n3)(CC1)CC2`, the Potency result is “inactive”.

Turning to `O=C1c2cccc3c2[C@H](CCC3)CN1[C@@H]1CN2CCC1CC2`, the Potency entry is “inactive”.

Turning to `Nc1nc(OCc2cc(Br)cs2)c2[nH]cnc2n1`, the Potency result is “inactive”.

Regarding `Cc1c(I)c(=O)n(-c2ccccc2)n1C`, the Potency result is “inactive”.

Consider `CCCCCCn1c(=O)c2c(ncn2C)n(C)c1=O`, for which the Potency entry was “inactive”.

On to `O=C(Nc1ccc2c(c1)CCN(Cc1ncn[nH]1)C2)c1ccccc1-c1ccc(C(F)(F)F)cc1`, for which the Potency entry is “inactive”.
